Measured values taken from PubChem BioAssay AID493168 (National Center for Advancing Translational Sciences (NCATS), 2011).
Records with an inconclusive call do not appear. The source made the active and inactive calls. Calls follow the shape of the dose curve; as a rule, active = well fitted inhibition curve with a large enough effect; inconclusive = small, poorly fitted or top-dose-only effect, or effect the other way; inactive = flat fitted curve, though single readings scatter.

target: Ubiquitin carboxyl-terminal hydrolase 2 (Homo sapiens) (UniProt O75604); experiment: Confirmation Assay for Inhibitors of Ubiquitin-specific Protease USP2a Using CHOP2 as the Reporter; conditions: USP2 core, Ub-CHOP2 coupled reporter fluorescence; series mostly up to 38.3 µM; also: nearly all actives have a fitted effect of over 55% in size
Sequence (O75604 whole entry, looked up): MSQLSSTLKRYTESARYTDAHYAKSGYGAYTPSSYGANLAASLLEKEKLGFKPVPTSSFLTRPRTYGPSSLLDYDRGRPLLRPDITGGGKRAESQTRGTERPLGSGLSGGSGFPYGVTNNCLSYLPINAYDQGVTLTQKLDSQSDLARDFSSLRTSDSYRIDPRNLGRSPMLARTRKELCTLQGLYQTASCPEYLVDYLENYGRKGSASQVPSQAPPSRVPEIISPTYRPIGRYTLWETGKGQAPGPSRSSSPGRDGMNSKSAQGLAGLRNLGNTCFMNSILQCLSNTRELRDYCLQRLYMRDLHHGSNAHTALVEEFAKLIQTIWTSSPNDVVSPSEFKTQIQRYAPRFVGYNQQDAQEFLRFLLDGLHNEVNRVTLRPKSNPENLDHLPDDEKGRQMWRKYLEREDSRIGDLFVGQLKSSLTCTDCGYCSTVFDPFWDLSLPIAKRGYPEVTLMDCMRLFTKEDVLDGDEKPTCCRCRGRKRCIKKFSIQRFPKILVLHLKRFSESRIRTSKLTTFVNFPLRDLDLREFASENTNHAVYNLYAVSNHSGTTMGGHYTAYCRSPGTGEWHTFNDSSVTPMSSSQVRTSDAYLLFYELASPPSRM
Outline: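 USP2 core (10 nM final) was preincubated with compound for 30 min at RT in Tris-HCl pH 8.0, CaCl2, beta-mercaptoethanol, CHAPS. Ub-CHOP2 and reporter substrate (25 nM final each) were added, and fluorescence (Ex 485/Em 531 nm) was read after 60 min.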

Potency, inactive:
CC(C)(C)[C@H]1COC(=O)[C@@H](Cc2ccc(F)cc2)C/C=C\C[C@@H](CC(=O)N[C@@H](CO)Cc2ccccc2)C(=O)N1, CCOC(=O)c1[nH]c2ccc(OC)cc2c1NC(=O)CCN1CCC(C)CC1, CC(C)(C)OC(=O)C[C@H]1C/C=C\C[C@H](CC(=O)N(CCO)Cc2ccccc2)C(=O)NC[C@H](c2ccccc2)OC1=O, CCOC(=O)c1sc(NC(=O)Nc2ccccc2)cc1C, CC12CN3CC(C)(CN(C1)C3c1ccc(Cl)cc1Cl)C2O (configuration not stated), Cc1nn(C)cc1CNC(=O)c1ccc(Br)o1, O=C(NCC(c1cccnc1)N1CCN(c2ccc(F)cc2)CC1)OCc1ccccc1 (configuration not stated), O=C(NN=Cc1ccc(N2CCOCC2)s1)c1ccc([N+](=O)[O-])cc1, CSCC[C@H](NC(=O)C1CCN(S(=O)(=O)c2ccc(C)cc2)CC1)C(=O)NCc1ccco1, Cc1cc(NC(=O)COC(=O)CCCOc2ccc(Cl)cc2C)no1, COc1ccc(OCC(=O)Nc2ccccc2OC)cc1, O=C(NCc1ccccc1)C1CCC1, Cc1noc(NS(=O)(=O)c2ccc(N3CC(O)=C(c4ccccc4)C3=N)cc2)c1C, O=[N+]([O-])c1cc(-c2nnc(Nc3ccccc3)c3ccccc23)ccc1N1CCOCC1, Cc1ccc(C(=O)NCCCc2ccccc2)s1, Cc1ccc2c(c1)c1c3n2CCN(C(=O)Cn2c(-c4ccccc4)noc2=O)C3CCC1 (configuration not stated), CCOc1cc(N2CCOCC2)c(OCC)cc1NC(=O)Cc1cn2ccsc2n1, CCc1cc2c(=O)c(-c3nc4ccccc4n3C)coc2c(CN2CCCCC2C)c1O (configuration not stated), CC(C)C(=O)Nc1ccc(C(=O)N2CCCCCC2)cc1, COc1ccc(C(=O)OCC(=O)c2c[nH]c3ccccc23)c(OC)c1, CN(C)S(=O)(=O)c1ccc(C(=O)NCCN=C2NS(=O)(=O)c3ccccc32)cc1, FC(F)(F)C1=Nc2cccc3cccc(c23)N1
